Inconclusive results are not listed. Where a call stands in place of a potency, no number is given. The source made the active and inactive calls. Calls come from the whole dose curve; as a rule, active = well fitted curve in the direction sought with a large enough effect; inconclusive = small, poorly fitted or top-dose-only effect, or another doubt; inactive = no such curve, though single readings can be large; an effect the other way counts as inactive or inconclusive.
Tests used:
[1] = molecular target: Metallo-beta-lactamase type 2 (Klebsiella pneumoniae) (UniProt C7C422); assay: qHTS to identify inhibitors of the New Delhi Metallo-beta-lactamase (NDM): assay validation screen against the NCATS LOPAC Collection (AID 1794843); note: series mostly up to about 38 µM
How it was run: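 Absorbance at 485 nm from nitrocefin turnover (50 uM solution added), read at plateau, gives the read-out. Compounds in DMSO were incubated first with 2 nM final NDM-1 in pH 7.0 HEPES buffer containing 1 uM ZnSO4 and 0.01% Tween20.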

[2] = molecular target: Glutathione peroxidase 1 (Homo sapiens) (UniProt P07203); assay: Primary qHTS Assay for Inhibitors of Recombinant Selenoprotein Glutathione Peroxidase 1 (GPX1) (AID 1845191); note: nearly all actives have a fitted effect of over 65% in size; note: potency is the fitted concentration of half-maximal effect
How it was run: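 GR-coupled assay: compounds preincubated 30 min at room temperature with GPX1, then reaction started with CHP; final 10 nM GPX1, 1 mM GSH, 0.5 mM CHP, 0.5 mM NADPH, 100 nM GR, 0.01% BSA, pH 7.5 Tris buffer. NADPH fluorescence (340/450 nm) read at 0 and 15 min.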

[3] = molecular target: Phospholipid hydroperoxide glutathione peroxidase GPX4 (Homo sapiens) (UniProt P36969); assay: Primary qHTS Assay for Inhibitors of Recombinant Selenoprotein Glutathione Peroxidase 4 (GPX4) (AID 1845192); note: nearly all actives have a fitted effect of over 65% in size
How it was run: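 GR-coupled assay: recombinant GPX4 preincubated 30 min with compound at room temperature; final 200 nM GPX4, 1 mM GSH, 0.5 mM cumene hydroperoxide, 0.5 mM NADPH, 100 nM GR, 0.01% BSA, pH 7.5 Tris. NADPH fluorescence (340/450 nm) read at 0 and 15 min.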

[4] = molecular target: Luciferin 4-monooxygenase (Photinus pyralis) (UniProt P08659); assay: Primary firefly luciferase (FLuc) qHTS assay for identification of artifact compounds. (AID 1845220); details: outcome: dose series up to 54.1 µM unless noted; note: nearly all actives have a fitted effect of over 60% in size
How it was run: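 Titrated compounds were incubated 15 min at RT, protected from light, with luciferin and ATP at 10 uM; reaction started with 10 nM FLuc, luminescence imaged at 5 min, and concentration-response fitted by Hill equation.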

Chain of Phospholipid hydroperoxide glutathione peroxidase GPX4 (Homo sapiens) (P36969 whole entry, looked up): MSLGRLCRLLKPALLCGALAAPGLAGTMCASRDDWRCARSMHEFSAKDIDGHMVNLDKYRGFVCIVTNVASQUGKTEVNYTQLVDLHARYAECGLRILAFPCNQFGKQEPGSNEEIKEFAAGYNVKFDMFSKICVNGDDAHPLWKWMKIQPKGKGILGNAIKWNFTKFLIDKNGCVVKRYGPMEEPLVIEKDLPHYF
Chain of Metallo-beta-lactamase type 2 (Klebsiella pneumoniae) (C7C422 whole entry, looked up): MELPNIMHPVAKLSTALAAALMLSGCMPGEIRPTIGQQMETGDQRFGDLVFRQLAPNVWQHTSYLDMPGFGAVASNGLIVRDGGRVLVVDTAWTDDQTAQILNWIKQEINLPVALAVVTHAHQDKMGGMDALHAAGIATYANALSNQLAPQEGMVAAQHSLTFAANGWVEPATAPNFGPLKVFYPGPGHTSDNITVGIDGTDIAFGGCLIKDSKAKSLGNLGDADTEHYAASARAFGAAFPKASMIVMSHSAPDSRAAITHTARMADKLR
Chain of Glutathione peroxidase 1 (Homo sapiens) (P07203 whole entry, looked up): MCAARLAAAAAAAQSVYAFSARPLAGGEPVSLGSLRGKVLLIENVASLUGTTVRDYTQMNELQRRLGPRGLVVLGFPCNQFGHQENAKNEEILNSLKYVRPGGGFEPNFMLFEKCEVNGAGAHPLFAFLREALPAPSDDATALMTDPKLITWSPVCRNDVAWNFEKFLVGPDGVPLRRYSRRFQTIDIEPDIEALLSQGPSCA

**Q.** What does the source list for `O=C1N=C(O)CN1/N=C/c1ccc(-c2ccc([N+](=O)[O-])cc2)o1`?
**A.** outcome [1]: inactive; Potency [2]: inactive; Potency [3]: inactive

**Q.** With `CC1=C(CC(=O)O)c2cc(F)ccc2/C1=C\c1ccc(S(C)=O)cc1` (centres undefined) as the compound, how does the outcome [1] read?
**A.** inactive

**Q.** What about the Potency [2] of the same compound?
**A.** inactive

**Q.** And the Potency [3]?
**A.** inactive

**Q.** With `CN1CCN(C2Cc3ccccc3Sc3ccc(Cl)cc32)CC1` (centres undefined) as the compound, how does the outcome [1] read?
**A.** inactive

**Q.** What about the Potency [2] of the same compound?
**A.** inactive

**Q.** What about the Potency [3] of the same compound?
**A.** inactive

**Q.** Which outcome [1] does the source give for `CNC(=O)Oc1ccc2c(c1)[C@]1(C)CCN(C)[C@@H]1N2C` here?
**A.** inactive

**Q.** What about the Potency [2] of the same compound?
**A.** inactive

**Q.** And the Potency [3]?
**A.** inactive

**Q.** And the outcome [4]?
**A.** inactive

**Q.** Which results are given for `CNCCC(Oc1ccc(C(F)(F)F)cc1)c1ccccc1` (centres undefined)?
**A.** outcome [1]: inactive; Potency [2]: inactive; Potency [3]: inactive

**Q.** `CC(C)NC[C@H](O)c1ccc(O)c(O)c1` was tested. Which outcome [1] did it give?
**A.** inactive

**Q.** What about the Potency [2] of the same compound?
**A.** inactive

**Q.** What about the Potency [3] of the same compound?
**A.** inactive

**Q.** How did the outcome [1] turn out when `C#CCN(C)Cc1ccccc1` was run?
**A.** inactive

**Q.** And the Potency [2]?
**A.** inactive

**Q.** And the Potency [3]?
**A.** inactive

**Q.** Which results are given for `CN(C)CCC=C1c2ccccc2CCc2ccccc21`?
**A.** outcome [1]: inactive; Potency [2]: inactive; Potency [3]: inactive

**Q.** With `CCN(CC)CCNC(=O)c1cc(Cl)c(N)cc1OC` as the compound, how does the outcome [1] read?
**A.** inactive

**Q.** What about the Potency [2] of the same compound?
**A.** inactive

**Q.** And the Potency [3]?
**A.** inactive

**Q.** What about the outcome [4] of the same compound?
**A.** inactive

**Q.** `CC1=C(CC(=O)O)c2cc(F)ccc2/C1=C\c1ccc(S(C)(=O)=O)cc1` was tested. Which outcome [1] did it give?
**A.** inactive

**Q.** And the Potency [2]?
**A.** inactive

**Q.** What about the Potency [3] of the same compound?
**A.** inactive

**Q.** How did the Potency [2] turn out when `CC(=O)O[C@@]12CO[C@@H]1C[C@H](O)[C@@]1(C)C(=O)[C@H](O)C3=C(C)[C@@H](OC(=O)[C@H](O)[C@@H](NC(=O)OC(C)(C)C)c4ccccc4)C[C@@](O)([C@@H](OC(=O)c4ccccc4)[C@H]21)C3(C)C` was run?
**A.** inactive

**Q.** With `CO/N=C(\C(=O)N[C@@H]1C(=O)N2C(C(=O)O)=C(CSc3nc(=O)c(O)nn3C)CS[C@H]12)c1csc(N)n1` as the compound, how does the Potency [2] read?
**A.** 9.04 µM (active)

**Q.** Which results are given for `O=C1NC(=O)[C@@]2(CCOc3ccc(F)cc32)N1`?
**A.** outcome [1]: inactive; Potency [2]: inactive; Potency [3]: inactive

**Q.** `CC(C)c1c(C(=O)Nc2ccccc2)c(-c2ccccc2)c(-c2ccc(F)cc2)n1CC[C@@H](O)C[C@@H](O)CC(=O)O` was tested. Which outcome [1] did it give?
**A.** inactive

**Q.** What about the Potency [2] of the same compound?
**A.** inactive

**Q.** What about the Potency [3] of the same compound?
**A.** inactive

**Q.** And the outcome [4]?
**A.** inactive [at 25.7 µM]

**Q.** How did the outcome [1] turn out when `CC(C)C(=O)c1c(C(C)C)nn2ccccc12` was run?
**A.** inactive

**Q.** What about the Potency [2] of the same compound?
**A.** inactive

**Q.** What about the Potency [3] of the same compound?
**A.** inactive

**Q.** How did the outcome [1] turn out when `CC(C)(C(=O)O)c1ccc(C(O)CCCN2CCC(C(O)(c3ccccc3)c3ccccc3)CC2)cc1` (centres undefined) was run?
**A.** inactive

**Q.** What about the Potency [2] of the same compound?
**A.** inactive

**Q.** What about the Potency [3] of the same compound?
**A.** inactive

**Q.** What about the outcome [4] of the same compound?
**A.** inactive

**Q.** `CCN(CC)CCOC(=O)C1(C2CCCCC2)CCCCC1` was tested. Which outcome [1] did it give?
**A.** inactive

**Q.** And the Potency [2]?
**A.** inactive

**Q.** What about the Potency [3] of the same compound?
**A.** inactive

**Q.** Which outcome [1] does the source give for `Nc1ncnc2c1ncn2[C@@H]1O[C@H](CO)[C@@H](O)[C@H]1O` here?
**A.** inactive

**Q.** And the Potency [2]?
**A.** inactive

**Q.** What about the Potency [3] of the same compound?
**A.** inactive

**Q.** What does the source list for `CC(C(O)c1ccc(O)cc1)N1CCC(Cc2ccccc2)CC1` (centres undefined)?
**A.** outcome [1]: inactive; Potency [2]: inactive; Potency [3]: inactive; outcome [4]: inactive [at 25.7 µM]

**Q.** Which outcome [1] does the source give for `CN(C)CCOC(C)(c1ccccc1)c1ccccn1` (centres undefined) here?
**A.** inactive

**Q.** What about the Potency [2] of the same compound?
**A.** inactive

**Q.** What about the Potency [3] of the same compound?
**A.** inactive

**Q.** What does the source list for `N[C@H]1C(O)O[C@H](CO)[C@@H](O)[C@@H]1O` (some centres undefined)?
**A.** Potency [2]: inactive; Potency [3]: inactive

**Q.** Which Potency [2] does the source give for `O=C(O)CC(O)C(=O)O` (centres undefined) here?
**A.** inactive

**Q.** What about the Potency [3] of the same compound?
**A.** inactive

**Q.** Which outcome [1] does the source give for `C[C@H]1O[C@@H](n2cc(F)c(=O)[nH]c2=O)[C@H](O)[C@@H]1O` here?
**A.** inactive

**Q.** What about the Potency [2] of the same compound?
**A.** inactive

**Q.** And the Potency [3]?
**A.** inactive

**Q.** Which outcome [1] does the source give for `CC(C)(C)[C@]1(O)CCN2C[C@H]3c4ccccc4CCc4cccc(c43)[C@@H]2C1` here?
**A.** inactive

**Q.** And the Potency [2]?
**A.** inactive

**Q.** What about the Potency [3] of the same compound?
**A.** inactive

**Q.** What does the source list for `C[C@](N)(Cc1ccc(O)cc1)C(=O)O`?
**A.** outcome [1]: inactive; Potency [2]: inactive; Potency [3]: inactive

**Q.** With `COc1ccc(Cl)cc1C(=O)NCCc1ccc(S(=O)(=O)NC(=O)NC2CCCCC2)cc1` as the compound, how does the outcome [1] read?
**A.** inactive

**Q.** And the Potency [2]?
**A.** inactive

**Q.** What about the Potency [3] of the same compound?
**A.** inactive

**Q.** And the outcome [4]?
**A.** inactive

**Q.** With `CCN(CC)CCCC(C)Nc1c2ccc(Cl)cc2nc2ccc(OC)cc12` (centres undefined) as the compound, how does the outcome [1] read?
**A.** inactive

**Q.** And the Potency [2]?
**A.** inactive

**Q.** What about the Potency [3] of the same compound?
**A.** inactive

**Q.** And the outcome [4]?
**A.** inactive [at 25.7 µM]

**Q.** What does the source list for `Cc1cc(N)c2ccccc2[n+]1CCCCCCCCCC[n+]1c(C)cc(N)c2ccccc21`?
**A.** outcome [1]: inactive; Potency [2]: inactive; Potency [3]: inactive; outcome [4]: inactive

**Q.** How did the outcome [1] turn out when `COC(=O)C1=C(C)NC(C)=C(C(=O)OC)C1c1ccccc1[N+](=O)[O-]` was run?
**A.** inactive

**Q.** And the Potency [2]?
**A.** inactive

**Q.** And the Potency [3]?
**A.** inactive

**Q.** `NS(=O)(=O)c1cc2c(cc1Cl)NC(CSCc1ccccc1)=NS2(=O)=O` was tested. Which Potency [2] did it give?
**A.** inactive

**Q.** What about the Potency [3] of the same compound?
**A.** inactive

**Q.** Which results are given for `C[C@H](N)[C@H](O)c1cccc(O)c1`?
**A.** Potency [2]: inactive; Potency [3]: inactive

**Q.** How did the Potency [2] turn out when `O=C(O)Cc1sc(-c2ccccc2)nc1-c1ccc(Cl)cc1` was run?
**A.** inactive

**Q.** What about the Potency [3] of the same compound?
**A.** inactive

**Q.** How did the Potency [2] turn out when `CC(C)(C)c1onc(OCP(=O)(O)O)c1CC(N)C(=O)O` (centres undefined) was run?
**A.** inactive

**Q.** And the Potency [3]?
**A.** inactive

**Q.** For `O=C(O)COc1nn(Cc2ccccc2)c2ccccc12`, which Potency [2] is on record?
**A.** inactive

**Q.** And the Potency [3]?
**A.** inactive

**Q.** With `CC(COc1ccccc1)NC(C)C(O)c1ccc(O)cc1` (centres undefined) as the compound, how does the Potency [2] read?
**A.** inactive

**Q.** And the Potency [3]?
**A.** inactive

**Q.** With `Cc1cc(O)cc2c1O[C@](C)(CCC[C@H](C)CCC[C@H](C)CCCC(C)C)CC2` as the compound, how does the Potency [2] read?
**A.** inactive

**Q.** What about the Potency [3] of the same compound?
**A.** inactive

**Q.** Which results are given for `COc1ccc2cc1Oc1cc3c(cc1OC)CC[N+](C)(C)[C@H]3Cc1ccc(cc1)Oc1c(OC)c(OC)cc3c1[C@@H](C2)[N+](C)(C)CC3`?
**A.** Potency [2]: inactive; Potency [3]: inactive

**Q.** `CCn1cc(C(=O)O)c(=O)c2cnc(N3CCNCC3)nc21` was tested. Which Potency [2] did it give?
**A.** inactive

**Q.** What about the Potency [3] of the same compound?
**A.** inactive

**Q.** Which results are given for `CC[C@@]1(c2ccccc2)NC(=O)N(C)C1=O`?
**A.** Potency [2]: inactive; Potency [3]: inactive

**Q.** What does the source list for `CCN(CC)CCNC(C(=O)OCCC(C)C)c1ccccc1` (centres undefined)?
**A.** Potency [2]: inactive; Potency [3]: inactive

**Q.** Which Potency [2] does the source give for `CN(N=O)C(=O)N[C@@H]1[C@@H](O)[C@H](O)[C@@H](CO)O[C@@H]1O` here?
**A.** inactive

**Q.** What about the Potency [3] of the same compound?
**A.** inactive

**Q.** With `C[C@@H](O)[C@H](N)C(=O)O` as the compound, how does the Potency [2] read?
**A.** inactive

**Q.** What about the Potency [3] of the same compound?
**A.** inactive

**Q.** For `CC(=O)CCC(=O)O`, which Potency [2] is on record?
**A.** inactive

**Q.** And the Potency [3]?
**A.** inactive

**Q.** `O=C1c2c(O)cccc2Cc2cccc(O)c21` was tested. Which Potency [2] did it give?
**A.** inactive

**Q.** And the Potency [3]?
**A.** inactive
